# Compound activity as filed in PubChem BioAssay.
# Shown are actives, neighbours in structure and some others; about 13% of the full set was active somewhere.
# Pf growth 96h – Primary qHTS for delayed death inhibitors of the malarial parasite plastid, 96 hour incubation; 320,000 tested, 6.9% active; P. falciparum luciferase reporter growth, 96 h; Potency, µM (highest dose often 28.7 µM), usual class: inhibitors
#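 Infected RBCs, 2% Hct / 0.05% parasitemia final; luciferase-reporter P. falciparum; cpd 96 h, 37 C, 5% CO2; luciferase detection reagent; luminescence.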
# Pf growth 48h – Primary qHTS for delayed death inhibitors of the malarial parasite plastid, 48 hour incubation. P. falciparum luciferase growth in erythrocytes, 48 h. Potency, µM (titrated, usually from 28.7 µM), usual class: inhibitors. 310,000 tested, 5.9% active. AID 504832, 2011
#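 Luminescence readout; reporter = integrated firefly luciferase in P. falciparum. RBC culture at 2% hematocrit, 0.1% parasitemia final, 37 C/5% CO2; decreased signal taken as growth inhibition.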
# HCMV inh – qHTS Assay for inhibitors of the human cytomegalovirus (HCMV); activity change, negative = inhibition, % at 57.5 µM; AID 1259415, 2018; HFF cells, HCMV-luciferase reporter, 72 h; active compounds read low; 410,000 tested, 4.5% active; in the data active = activity change below about -60%; inconclusive = no clear call, values can overlap the other calls; inactive = above about -39%
#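 Screen run at 2 compound doses on HFFs infected with reporter HCMV, MOI 1 PFU/cell. Luciferase activity from cell lysates at 72 h post infection gave inhibition relative to buffer-only and Salinomycin wells.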
# HCV inhibitor – qHTS Assay for Inhibitors of Hepatitis C Virus (HCV). 340,000 tested, 3.4% active. Potency, µM (doses to about 41.8 µM), usual class: inhibitors. Huh7.5.1 HCVcc-Cre infection, luciferase reporter, 44 h. AID 651820, 2012
#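 HCVcc-Cre virus at an moi near 0.5 was added right after compound to cells cultured 4 h from seeding (1,000 cells/well). Luciferase activity was determined 44 h later, 15 min after substrate addition at RT.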
# Hits are given with their value; n = inactive; u = inconclusive; x = no result given. Unless noted, calls come from the whole dose curve; as a rule, active = well fitted inhibition curve with a large enough effect; inconclusive = small, poorly fitted or top-dose-only effect, or another doubt; inactive = no such curve, though single readings can be large or run the other way.
SMILES,Pf growth 96h,Pf growth 48h,HCMV inh,HCV inhibitor
COCCOC(=O)C1=C(C)NC(=O)NC1c1cn(-c2ccccc2)nc1-c1ccccc1 (centres undefined),x,x,n,x
N=c1n(CCN2CCCCC2)c2ccccc2n1CC(O)c1ccc(Cl)c(Cl)c1 (centres undefined),0.29µM,x,-97,13µM
O=C(Nc1nc2ccccc2n1CCOc1ccccc1Cl)c1ccccc1,x,x,n,x
O=C(Nc1cccc(Cl)c1)Nc1ccc2nccnc2c1,u,n,-77,u
O=C(c1ccccc1)c1ccc(OCC(O)CNCc2ccc(F)cc2)cc1 (centres undefined),u,u,n,n
CC(C)c1ccc(S(=O)(=O)N2CCN(C(=O)c3ccncc3)CC2)cc1,u,u,n,n
CCCSc1ncc(Cl)c(C(=O)Nc2ccc(S(=O)(=O)N(C)c3ccccc3)cc2)n1,x,x,n,x
C/C(=N\NC(=O)c1ccc(Cl)cc1)c1ccccn1,n,u,-101,3.2µM
Cc1cccc(-n2c(=O)c3c(c4cc(C)ccc4n3C)n(CC(=O)Nc3ccc(C)cc3C)c2=O)c1,x,x,n,x
Cc1cccc(/C=N\NC(=O)c2ccc(Cl)cc2)c1O,n,u,-101,u
CCc1ccc(CSc2nc(-c3ccccc3F)nc3c2Cc2c(CO)cnc(C)c2O3)cc1,x,x,n,x
CCOC(=O)c1c(S(=O)(=O)N2CCCC(C(=O)Nc3cccc(C#N)c3)C2)c(C)n(C)c1C (centres undefined),x,x,n,x
CCOC(=O)/C=C1\CN(C(C)c2ccccc2)S(=O)(=O)c2ccccc21 (centres undefined),n,n,n,n
Cc1ccccc1-c1nnc(C2CCN(S(=O)(=O)c3ccc(Cl)cc3)CC2)o1,x,x,-104,x
CC1=CC(C)(C)N(C(=O)CCl)c2cc(C)ccc21,u,n,n,u
O=C(c1[nH]nc2c1CCc1ccccc1-2)N1CCN(Cc2ccc3c(c2)OCO3)CC1,u,8.3µM,x,u
N#C/C(=C\c1ccc(-c2cccc(Cl)c2)o1)C(=O)Nc1cccc(C(F)(F)F)c1,x,x,n,x
CCOC(=O)c1c(C)[nH]c(C(=O)OCC(=O)NC(C)(C)C)c1C,n,n,-80,14µM
O=C(NCc1ccc(F)cc1)c1cnc(N2CCOCC2)c2ccccc12,x,x,n,x
COc1ccccc1C(CNC(=S)NCc1ccccc1)N1CCCC1 (centres undefined),u,u,-72,n
CCOC(=O)c1cccc(NC(=O)c2ccc3snnc3c2)c1,x,x,n,x
COc1ccccc1Nc1nc(-c2cccs2)cs1,n,n,n,u
Cc1nn(C)c(C)c1CN(C)C(=O)c1cc2n(n1)C(C(F)(F)F)CC(c1cccs1)N2 (centres undefined),9.3µM,u,u,u
Cc1cc(NC(=O)CSc2ccc3nnc(-c4ccccn4)n3n2)no1,12µM,u,n,n
Cc1ccc(C(C)C)c(OCCCn2c(=O)oc3ccccc32)c1,x,x,n,x
SMILES,Pf growth 96h,Pf growth 48h,HCMV inh,HCV inhibitor
COC(=O)c1ccc2c(=O)n(CCCCCC(=O)NCCc3ccccc3)c(=O)[nH]c2c1,x,x,n,x
N#Cc1c(/N=C/c2ccco2)oc(-c2ccccc2)c1-c1ccccc1,n,17µM,n,u
CC(=O)Nc1ccccc1-c1nc2ccccc2n(CC(=O)Nc2cccc(C)c2C)c1=O,x,x,n,x
Cc1ccc(C2=NNC(c3cccc(F)c3)S2)cc1 (centres undefined),12µM,n,n,n
COc1ccc(S(=O)(=O)N(CCc2ccccc2)CC(=O)NCc2ccccc2)cc1OC,x,x,n,x
CCOc1ccc(NC(=O)NC(C)c2c(-n3cccc3)sc3c2CCN(CC)C3)cc1 (centres undefined),x,x,-79,x
COc1ccc(C2CC(c3cccs3)=NN2C(=O)CCl)cc1OC (centres undefined),u,u,-97,u
Cc1cc(NC(=O)CS(=O)(=O)c2cn(Cc3ccc(F)cc3)c3ccccc23)no1,13µM,x,n,u
CCOC(=O)c1c(C)[nH]c(C(=O)Cn2c(=O)c3c(ncn3CC)n(Cc3ccccc3)c2=O)c1C,10.4µM,8.28µM,n,u
O=c1c2ccccc2nc(COc2ccccc2)n1/N=C/c1cn[nH]c1-c1ccccc1,10µM,u,n,u
O=C(NC(=S)Nc1ccc(CN2CCOCC2)cc1)c1ccc(-c2cccc(Cl)c2)o1,n,u,u,14µM
Cc1sc2ncnc(N3CCN(c4ncccn4)CC3)c2c1C,u,u,n,n
CO/N=C/NC(=O)c1c(OC)ccnc1Oc1ccccc1,n,n,n,n
Cc1ccc2c(c1)/C(=C/c1ccc(F)cc1)C(=O)N2,n,u,n,11µM
CCCCCCOC1(c2ccccc2)OC(=O)c2ccccc21 (centres undefined),8.3µM,10µM,n,u
Cc1ccc(S(=O)(=O)N2CCN(C(=O)c3n[nH]c(=O)c4ccccc34)CC2)cc1,n,n,n,n
O=C1Nc2c(c(=O)[nH]c(=O)n2-c2ccc(Cl)cc2)C1(NS(=O)(=O)c1ccccc1)C(F)(F)F (centres undefined),x,x,n,x
Cc1cccc(N2C(=O)C3CCCN3C2=S)c1C (centres undefined),u,13µM,n,n
Cc1ccc(-c2cc(C(F)(F)F)nc(SCC(=O)c3cccc([N+](=O)[O-])c3)n2)cc1,13.1µM,u,n,u
CCOCCCNC(=O)Cn1ncc2c([nH]c3ccc(C)cc32)c1=O,x,x,n,x
CC(=O)N1CCC(=NNc2ccnc3cc(Cl)ccc23)CC1,2.62µM,1.85µM,u,n
CCN1C(=O)c2n[nH]c(C(=O)OC)c2C1=O,10.4µM,u,n,u
CCC1=C(OC(=O)N(CC)CC)N2C(=O)OC(=NCc3ccccc3)[C@]2(C)[C@H]2C1=CC[C@H]1C(=O)N(CC)C(=O)[C@H]12,u,12µM,n,n
CC/C(=N/Nc1cccc(Cl)c1)c1cnnc(SC)n1,u,u,n,u
Cc1ccc(S(=O)(=O)c2nnn3c2nc(NCc2ccc4c(c2)OCO4)c2sccc23)cc1C,x,x,n,x
SMILES,Pf growth 96h,Pf growth 48h,HCMV inh,HCV inhibitor
O=C(c1cccc(C(=O)N(c2ccccn2)C2CCCCC2)c1)N(c1ccccn1)C1CCCCC1,n,11.7µM,u,n
CCC(=O)Nc1nnc(S(=O)(=O)N(CC)c2ccc(OC)cc2)s1,n,u,n,n
COc1ccc(C(=O)N2CCN(C(=O)c3ccco3)CC2)cc1,u,n,n,n
Cc1ccc(C2=NOC(=O)/C2=C\C=C\c2ccccc2)cc1,2.9µM,n,-109,u
CCOC(=O)C1=CCN(S(=O)(=O)c2ccccc2Cl)C1c1cccc(F)c1 (centres undefined),x,x,n,x
COc1ccc(C(=O)Nc2cnn(Cc3c(F)cccc3Cl)c2)cc1OC,u,u,n,13µM
CCOC(=O)O[C@]1(C(=O)COC(=O)CC)CC[C@@H]2[C@@H]3CCC4=CC(=O)C=C[C@@]4(C)[C@H]3[C@H](O)C[C@]21C,n,n,x,x
CCC1Oc2ccc(C)cc2N(CC(=O)N2CCN(c3ccccc3OC)CC2)C1=O (centres undefined),x,x,n,x
Cc1ccc(-c2nn(-c3ccc(F)cc3F)c3c2cnc2ccc(F)cc23)cc1,x,x,n,x
